Test results published in PubChem BioAssay AID1159580 (chemical genetic matrix, 2015).
“And” between values parts separate entries of the source, which are not always exact repeats. Identical values can stand only once. The campaign covered roughly 5,500 compounds. About 2,000 (36%) were called active. Inconclusive results (about 18%) are left out. Rule as the data show it: active = normalized growth mostly below about 0.91 (no sharp cut-off); inconclusive = no clear call, values can overlap the other calls; inactive = mostly above about 0.92. The list shows a part of the results.

Assay: chemical genetic growth profiling, strain panel (AID 1159580);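 also: tested at 20 µM; growth read once vehicle control cultures reached saturation at 30 °C; 1 = growth at the plate median or of vehicle wells; lower values mean less growth of the strain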
Details: S. cerevisiae deletion strains, growth OD

Measured: normalized growth

O=C(O)c1ccccc1O
inactive: locus YAL013W, strain DEP1, active compounds read low 1.01 | locus YAL021C, strain ccr4, active compounds read low 0.985 | locus YAL026C, strain drs2, active compounds read low 0.984 | locus YAL030W, strain snc1, active compounds read low 0.992 | locus YBL061C, strain skt5, active compounds read low 0.979 | locus YBR009C, strain hhf1, active compounds read low 0.996 | locus YBR021W, strain FUR4, active compounds read low 0.994 | locus YBR023C, strain chs3, active compounds read low 0.995 | locus YBR171W, strain sec66, active compounds read low 0.996 | locus YBR229C, strain ROT2, active compounds read low 1 | locus YBR231C, strain swc5, active compounds read low 0.975 | locus YBR279W, strain paf1, active compounds read low 0.979 | locus YCL011C, strain gbp2, active compounds read low 0.983 | locus YCL016C, strain dcc1, active compounds read low 1.01 | locus YCL029C, strain bik1, active compounds read low 1.01 | locus YCL069W, strain vba3, active compounds read low 0.994 | locus YCR088W, strain abp1, active compounds read low 0.981 | locus YDL005C, strain med2, active compounds read low 0.973 | locus YDL035C, strain GPR1, active compounds read low 1.01 | locus YDL040C, strain nat1, active compounds read low 0.969 | locus YDL074C, strain BRE1, active compounds read low 1.03 | locus YDL101C, strain DUN1, active compounds read low 1.01 | locus YDL134C, strain PPH21, active compounds read low 1.01 | locus YDL185W, strain tfp1, active compounds read low 0.992 | locus YDL192W, strain arf1, active compounds read low 1.01 | locus YDR001C, strain nth1, active compounds read low 0.955 | locus YDR069C, strain doa4, active compounds read low 0.975 | locus YDR101C, strain arx1, active compounds read low 1.01 | locus YDR137W, strain rgp1, active compounds read low 0.997 | locus YDR159W, strain sac3, active compounds read low 0.976 | locus YDR162C, strain NBP2, active compounds read low 1.01 | locus YDR195W, strain ref2 0.904 | locus YDR297W, strain sur2, active compounds read low 0.984 | locus YDR318W, strain mcm21, active compounds read low 1.03 | locus YDR334W, strain swr1, active compounds read low 0.916 | locus YDR335W, strain msn5, active compounds read low 0.959 | locus YDR388W, active compounds read low 1.01 | locus YDR392W, strain spt3, active compounds read low 1.02 | locus YDR502C, strain sam2, active compounds read low 1.01 | locus YEL003W, strain gim4, active compounds read low 0.973 | locus YEL037C, strain rad23, active compounds read low 0.986 | locus YEL061C, strain CIN8 (second series), active compounds read low 0.959 | locus YEL061C, strain CIN8, active compounds read low 1 | locus YER015W, strain faa2, active compounds read low 0.968 | locus YER016W, strain bim1, active compounds read low 0.978 | locus YER110C, active compounds read low 1.01 | locus YER111C, strain swi4, active compounds read low 0.97 | locus YER155C, strain BEM2 (second series), active compounds read low 0.967 | locus YER155C, strain BEM2, active compounds read low 0.992 | locus YER167W, strain BCK2, active compounds read low 1 | locus YFR010W, strain ubp6, active compounds read low 0.978 | locus YGL078C, strain dbp3, active compounds read low 0.998 | locus YGL086W, strain mad1, active compounds read low 1 | locus YGL167C, strain pmr1, active compounds read low 0.968 | locus YGL173C, strain kem1, active compounds read low 0.995 | locus YGL227W, strain vid30, active compounds read low 0.971 | locus YGL240W, strain doc1, active compounds read low 0.983 | locus YGL248W, strain PDE1, active compounds read low 1 | locus YGL253W, strain hxk2, active compounds read low 0.973 | locus YGR078C, strain PAC10, active compounds read low 1 | locus YGR135W, strain pre9, active compounds read low 1.03 | locus YGR252W, strain gcn5, active compounds read low 1.01 | locus YHR013C, strain ard1, active compounds read low 1.01 | locus YHR027C, strain rpn1, active compounds read low 0.984 | locus YHR030C, strain SLT2, active compounds read low 1.01 | locus YHR079C, strain IRE1 (second series), active compounds read low 1.02 | locus YHR079C, strain IRE1, active compounds read low 1.06 | locus YHR094C, strain hxt1, active compounds read low 0.997 | locus YHR129C, strain ARP1, active compounds read low 0.998 | locus YHR142W, strain chs7, active compounds read low 0.997 | locus YHR200W, strain rpn10, active compounds read low 1.01 | locus YIL066C, strain RNR3, active compounds read low 1 | locus YIL073C, strain SPO22, active compounds read low 1.05 | locus YIL125W, strain kgd1, active compounds read low 0.994 | locus YIR030C, strain dcg1, active compounds read low 1 | locus YJL092W, strain hpr5, active compounds read low 0.996 | locus YJL095W, strain BCK1 (second series), active compounds read low 0.978 | locus YJL095W, strain BCK1, active compounds read low 1.01 and 0.995 | locus YJL115W, strain asf1, active compounds read low 0.951 | locus YJL129C, strain trk1, active compounds read low 0.956 | locus YJL134W, strain LCB3, active compounds read low 1 | locus YJL154C, strain vps35, active compounds read low 0.961 | locus YJL164C, strain tpk1, active compounds read low 0.993 | locus YJL166W, strain qcr8, active compounds read low 0.994 | locus YJL168C, strain set2, active compounds read low 1.01 | locus YJL187C, strain SWE1 (second series), active compounds read low 1 | locus YJR043C, strain POL32, active compounds read low 0.979
